# According to PubChem BioAssay (NCATS):
# Results filed as inconclusive are left out. Calls of active or inactive are those of the source. Calls come from the whole dose curve; as a rule, active = well fitted cell-killing curve with a large enough effect; inconclusive = small, poorly fitted or top-dose-only effect; inactive = no such curve, though single readings can be large or run the other way.
# Assay: qHTS of pediatric cancer cell lines to identify multiple opportunities for drug repurposing: Confirmatory screen for U-2 OS cells (AID 1347122); note: nearly all actives have a fitted effect of over 65% in size
# Conditions: U-2 OS osteosarcoma cell viability; series mostly up to 45.9 µM
# Summary of the method: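 Cells (500-1,000/well) rested 5 h, then received compounds for 48 h; metabolically active cells were measured by CellTiter-Glo luminescence. Final concentrations spanned up to 46 µM (MIPE, 11-point) or 0.59 nM-46 µM (NPC, 8-point) in primary screens, 11-point in follow-ups.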
# Potency is the fitted concentration of half-maximal effect.
row,Compound,Potency
1,CC(C(C)N1CC(=O)NC(=O)C1)N1CC(=O)NC(=O)C1 (stereo unspecified),inactive
2,CS(=O)(=O)N1CCc2c(-c3cnc(N)nc3)nc(N3CCOCC3)nc21,1850 nM (active)
3,COC(=O)[C@@H]1[C@H]2C[C@@H]3c4[nH]c5ccccc5c4CCN3C[C@@H]2CC[C@@H]1O,inactive
4,C=CC(=O)Nc1cccc(Nc2nc(NC3CCC(N(C)C)CC3)nc3c2ncn3C(C)C)c1 (stereo unspecified),5220 nM (active)
5,N#CNC(=NCCCCCCOc1ccc(Cl)cc1)Nc1ccncc1,293 nM (active)
6,CC(C)C[C@H](NC(=O)CNC(=O)c1cc(Cl)ccc1Cl)B1OC(=O)CC(CC(=O)O)(C(=O)O)O1 (stereo partly specified),827 nM (active)
